Compound activity: PubChem, National Center for Advancing Translational Sciences (NCATS)
S2 tox: cell viability loss in ATXN counter-screen | S2 cells (HEK-293 line with an ATXN2-luciferase reporter) viability, CellTiter-Fluor protease fluorescence, 24 h | Potency, µM (titrated, usually from 56.7 µM), actives largely listed as cytotoxic | 400,000 tested, 0.49% active; further: nearly all actives have a fitted effect of over 40% in size
ATXN2 expr inh: inhibitors of ATXN2 expression | 360,000 tested, 0.72% active | HEK-293 ATXN2-luciferase reporter, luminescence, 24 h | AID 1745845 | Potency, µM (series often up to 57 µM), most hits filed as inhibitors; further: nearly all actives have a fitted effect of over 55% in size
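qHTS (up to 57 uM final) was run with 24 h compound exposure of reporter cells at 37 °C. Each well was multiplexed: SteadyGlo luminescence measured ATXN2-luciferase expression after a fluorogenic Gly-Phe-AFC viability readout (25 uM final).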
TGFb inhibitor: blocks TGF-b signaling | HepG2 CAGA-GFP TGF-b/SMAD3 reporter, GFP fluorescence, 18 h; TGF-beta stimulated, 500 pg/mL final | Potency, µM (highest dose often 46.1 µM), most hits filed as inhibitors | 410,000 tested, 1.2% active; further: nearly all actives have a fitted effect of over 65% in size
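TGF-beta reporter screen: HEPG2 CAGA-GFP, 1% FBS, 500 pg/mL TGF-beta final, 18 h; per-cell GFP summed per well; curves fitted and categorized by class.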
HepG2 viability: counter-screen for TGF-b inhibitors: cytotoxicity in HepG2 cells. HepG2 CAGA-GFP viability, ATP luminescence, 18 h. Potency, µM (highest dose often 46.1 µM), usual class: cytotoxic. 410,000 tested, 0.76% active. AID 588856
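CellTiter-Glo luminescence gave cytotoxicity after 18 hours at 37 degrees C. The cells were HepG2 CAGA-GFP in 1% FBS DMEM, stimulated with 500 pg/mL TGF-beta after compound addition. %Activity was normalised to no-cell wells (complete cell-killing) and DMSO (no toxicity), and curves were fitted and classified.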
IL1B secr inh: blocks inflammasome-driven IL-1 beta release | THP-1 LPS/ATP IL-1B secretion, AlphaLISA, 16 h; stronger effect = lower value | activity change, % at 57.5 µM | 360,000 tested, 4.7% active | AID 743279; in the data active means activity change below about -50%; inconclusive means mostly about -30% to -49%
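Secreted IL-1B measured by AlphaLISA bead assay after 16 h compound exposure of THP-1 cells; compounds (final up to 57.5 uM) added 1 h before LPS (250 ng/mL) and ATP (1.25 mM) stimulation; lower signal means less secretion.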
Each line names hits and unclear results; the compound was inactive in the other large screens. An excerpt weighted towards active compounds, which were near 5.7% of everything screened. Unless noted, the call rests on the fitted dose curve; in most records, active means well fitted curve in the direction sought with a large enough effect; inconclusive means small, poorly fitted or top-dose-only effect, or another doubt; inactive means no such curve, though single readings can be large; an effect the other way counts as inactive or inconclusive.

Cc1ccc(COc2ccc(/C=N/O)cc2)cc1	none
C=CCn1ccc(=NC=C(C#N)C#N)c2ccccc21	IL1B secr inh -69
CCN(CC)C1CCN(C(=O)c2cnn(-c3nccc(-c4ccco4)n3)c2C(C)C)C1 (centres undefined)	none (no result: ATXN2 expr inh, TGFb inhibitor, HepG2 viability, IL1B secr inh)
O=C(NCCc1ccccc1)c1ccc(-c2ccc(F)cc2)o1	IL1B secr inh -53.6
Cc1c(N2C(=O)/C(=C/C3CC=CCC3)SC2=S)c(=O)n(-c2ccccc2)n1C (centres undefined)	TGFb inhibitor inconclusive, IL1B secr inh -59
CCNC1=C(Cl)C(=O)c2ccccc2C1=O	TGFb inhibitor inconclusive, HepG2 viability 13µM
Cc1ccc(NC(=S)NC(=O)c2ccc(F)cc2)cc1S(=O)(=O)Nc1cccc(Cl)c1	S2 tox inconclusive, ATXN2 expr inh inconclusive, IL1B secr inh inconclusive
COc1cc(OC)c2c(-c3cccc(-c4ccc(CO)cc4)c3)cc(=O)oc2c1	ATXN2 expr inh inconclusive, TGFb inhibitor 5µM
FC(F)(F)c1nnc(-c2ccccc2)nc1Oc1ccc(Cl)cc1Cl	IL1B secr inh -77
Fc1ccccc1-c1ccc(/C=N/Nc2nc3ccccc3[nH]2)o1	TGFb inhibitor 13µM (no result: ATXN2 expr inh)
CN(CCC#N)c1ccc(/C=C(\C#N)c2ccccn2)cc1	IL1B secr inh -64
CN1CCN(/N=C/c2c3ccccc3c(Cl)c3ccccc23)CC1	TGFb inhibitor inconclusive, IL1B secr inh -74
Cc1cc(C)n(CCC(=O)N/N=C/c2ccc(Cl)c([N+](=O)[O-])c2)n1	S2 tox inconclusive, IL1B secr inh -90.5
CSc1ccc(Cl)c(C(=O)NCCOc2cc(C)ccc2C(C)C)c1	IL1B secr inh -72.0
O=C(CSc1ccc(Cl)cc1)N1N=CCC1c1ccccc1 (centres undefined)	IL1B secr inh -63
CCOC(=O)Cc1ccc(NC(=O)N2CCC(CN3CCCCCC3)CC2)cc1	none (no result: S2 tox, ATXN2 expr inh, IL1B secr inh)
COc1ccc(C(=O)NCCc2sc(-c3cccc(F)c3)nc2C)cc1	none (no result: IL1B secr inh)
CCN(CC)CCNC(=O)c1cc(-c2cccnc2)nc2ccc(S(=O)(=O)N3CCC(C)CC3)cc12	IL1B secr inh -98.8 (no result: ATXN2 expr inh)
O=C1/C(=C/c2cccnc2)SC(=S)N1Cc1ccco1	IL1B secr inh -97
COc1ccc(/C=C2\SC(=S)N(CCC(=O)Nc3cccc(O)c3)C2=O)cc1OC	S2 tox inconclusive
CCOc1ccc(NC(=S)Nc2ccc(OCC)cc2)cc1	IL1B secr inh -80
CN(C)c1ccc2nc3c(=O)[nH]c(=O)nc-3n(CC(O)C(O)C(O)CO)c2c1 (centres undefined)	S2 tox 13µM (no result: ATXN2 expr inh)
CCOC(=O)c1ccc(N2C(=O)c3[nH]nc(-c4ccc(OC)cc4)c3C2c2ccc(C)cc2)cc1 (centres undefined)	S2 tox inconclusive, ATXN2 expr inh inconclusive, TGFb inhibitor 25.1µM (no result: IL1B secr inh)
CCCCN(CCCC)CC(O)COc1ccc(Br)cc1 (centres undefined)	ATXN2 expr inh inconclusive, TGFb inhibitor inconclusive, IL1B secr inh -67
CCOC(=O)c1c(NC(N)=O)sc(C)c1C	none
C[C@]12c3[nH]c4ccc(Cl)cc4c3CCN1C(=O)[C@@H](CC(=O)NCC13CC4CC(CC(C4)C1)C3)C[C@@H]2C(=O)N1CCCCC1	S2 tox inconclusive, ATXN2 expr inh inconclusive, IL1B secr inh -60
Cc1ccc2nc(-c3ccc(NC(=O)CSc4ccccc4)cc3)[nH]c2c1	none
CC1CN(CCOc2cccc(Oc3ccccc3)c2)CC(C)O1 (centres undefined)	none
COc1ccccc1OCCOCCN1CCCC1	none
Cc1cccnc1C(NC(=O)C1CCN(Cc2cn(C)c3ccccc23)CC1)c1ccc(Cl)cc1 (centres undefined)	S2 tox inconclusive, ATXN2 expr inh inconclusive, TGFb inhibitor inconclusive, HepG2 viability 8.9µM, IL1B secr inh inconclusive
COc1cc(OC)c(OC)cc1/C=N/NC(=O)c1cnccn1	none
COc1ccc(NC(C)C(=O)N/N=C/c2ccccc2OCc2cccc(Br)c2)cc1 (centres undefined)	S2 tox inconclusive, IL1B secr inh -64
CC(=O)c1cc(NC(=O)c2ccccc2)c(=O)oc1C	TGFb inhibitor inconclusive, IL1B secr inh -102
Cc1[nH]n(-c2ccccc2)c(=O)c1C(c1cccc([N+](=O)[O-])c1)c1c(C)[nH]n(-c2ccccc2)c1=O	S2 tox inconclusive, IL1B secr inh -85
CCOc1ccc(CCNC(=O)CSc2nnnn2C)cc1OCC	none
CCOc1ccc(CCNC(=O)Cn2ncc3c([nH]c4ccccc43)c2=O)cc1OCC	none (no result: IL1B secr inh)
FC(F)(F)c1nnc(-c2ccccc2)nc1N1CCCC1	none
N#CCCn1nc(-c2ccccc2)cc1Nc1ccccc1NC(=O)c1cccs1	IL1B secr inh -60
Cc1cc(NC(=O)CSc2nc3cc(Cl)ccc3o2)no1	none
COc1ccc(CCc2ccnc3ccccc23)cc1	S2 tox inconclusive, IL1B secr inh -62.2
Cc1oc(-c2ccccc2)nc1CSc1nnc(C)n2c1cc1sccc12	none (no result: S2 tox, ATXN2 expr inh, IL1B secr inh)
NC(=O)c1ccc(NC(=O)C#Cc2ccccc2)cc1	S2 tox inconclusive, TGFb inhibitor inconclusive, IL1B secr inh -101.0
COc1ccc(CCCC(=O)N/N=C/c2cccc(OC)c2O)cc1C	ATXN2 expr inh 13µM, TGFb inhibitor inconclusive
CCC1=NN(C(=O)c2ccc(C)cc2)C(O)(c2ccc(Br)cc2)C1 (centres undefined)	none
C=C(C)COc1ccc(-c2[nH]ncc2-c2ccccc2OC)c(O)c1	S2 tox inconclusive, ATXN2 expr inh inconclusive, TGFb inhibitor inconclusive, HepG2 viability 17.8µM, IL1B secr inh -59.9
CCC(C)NC(=O)Cn1ncc2c(C)n(Cc3ccc(F)cc3)c(C)c2c1=O (centres undefined)	none (no result: S2 tox, ATXN2 expr inh, IL1B secr inh)
Cc1cccn2c(=O)cc(CSc3nnc(NC(=O)COc4ccccc4)s3)nc12	none (no result: S2 tox, ATXN2 expr inh, IL1B secr inh)
Cc1ccc(Cn2c(CN3CCC(C(=O)NCc4cccnc4)CC3)cc3ccccc32)cc1	ATXN2 expr inh inconclusive, TGFb inhibitor inconclusive, HepG2 viability 11.2µM (no result: S2 tox, IL1B secr inh)
CCOc1cc(/C=C(\C#N)c2[nH]nc(N)c2C#N)ccc1O	S2 tox inconclusive, TGFb inhibitor inconclusive, IL1B secr inh -64.8
CCCCN(CCCC)CCNC(=O)c1cc(-c2cccnc2)nc2ccc(S(=O)(=O)N3CCC(C)CC3)cc12	none (no result: S2 tox, ATXN2 expr inh, IL1B secr inh)
CC(=O)c1ccc(NC(=O)C2CCCN(c3ncnc4c3nc3n4CCCCC3)C2)cc1 (centres undefined)	IL1B secr inh -61
CCN(C(=O)c1cc(S(=O)(=O)N2CCc3ccccc32)cn1C)c1cccc(C)c1	TGFb inhibitor inconclusive (no result: S2 tox, ATXN2 expr inh, IL1B secr inh)
